PI5P4K alpha inh – inhibitors of human PI5P4K alpha; 330,000 compounds, 1.2% hits; P48426; max response, %; PI5P4Kalpha enzyme, ADP-Glo luminescence, 60 min; stronger effect = lower value; active = max response of -50% or lower; inconclusive = between -30% and -50%; inactive = -30% or higher; also: value at the top dose of about 77 µM; % is scaled to controls: 0 for no effect and ±100 for the full control effect
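Luminescence from ADP-Glo served as readout of PI5P4Kalpha activity in a qHTS format. Reaction: enzyme, substrate, compound, ATP at 5 microM final, 60 min at RT.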
HP1b chromo inh – inhibitors of HP1-beta chromodomain binding to methylated histone tails; Potency, µM (doses to about 114 µM), without a hit: at the highest dose activity change, negative = inhibition, most hits filed as inhibitors; 390,000 compounds, 0.56% hits; AlphaScreen HP1-beta / biotin-H3K9me3 peptide binding; P83916; AID 540317; also: potency is read from the fitted curve at half-maximal effect; nearly all actives have a fitted effect of over 70% in size
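Compound inhibition of the preformed complex between 50 nM HP1-beta and 50 nM biotinylated H3K9me3 peptide was read by AlphaScreen. Buffer was PBS pH 7.4 with 0.01% Tween-20. Incubations ran 30 min at room temperature, with 10 ug/mL donor/acceptor beads.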
PLK1 PBD block – blocks phosphopeptide binding to human PLK1 polo-box domain | Plk1 PBD binding of FITC phosphopeptide, fluorescence polarization | 360,000 compounds, 2.8% hits | P53350 | Potency, µM, for the others: max response, negative = inhibition, usual class: inhibitors; also: potency is read from the fitted curve at half-maximal effect; series mostly up to about 57 µM; % is scaled to controls: 0 for no effect and ±100 for the full control effect; nearly all actives have a fitted effect of over 65% in size
BAZ2B block – blocks human BAZ2B | 360,000 compounds, 4.4% hits | Potency, µM (doses to about 114 µM), inactives show at the top dose activity change, negative = inhibition, most hits filed as inhibitors | AID 504333 | AlphaScreen BAZ2B-H3K14Ac peptide displacement; also: potency is read from the fitted curve at half-maximal effect; % is scaled to controls: 0 for no effect and ±100 for the full control effect; nearly all actives have a fitted effect of over 60% in size
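Complex of BAZ2B and biotin-H3K14Ac (50 nM apiece) forms over 30 min at RT, then faces library compounds up to 110 uM for another 30 min; AlphaScreen beads added, 20 min dark incubation, luminescence read.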
G9a inh – G9a (human) methyltransferase inhibition; 350,000 compounds, 8.8% hits; Q96KQ7; G9a H3K9 monomethylation, AlphaScreen, 2 h; Potency, µM (titrated, usually from 102 µM), for the others: at the highest dose activity, negative = inhibition, most hits filed as inhibitors; AID 504332; also: potency is read from the fitted curve at half-maximal effect; % is scaled to controls: 0 for no effect and ±100 for the full control effect; nearly all actives have a fitted effect of over 75% in size
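Readings reflect AlphaScreen signal from monomethyl-H3K9 antibody detection. HMT at 20 nM; substrate b-H3K9 500 nM; cofactor SAM 20 uM; 2 h RT reaction; compounds tested as titrations in qHTS with 15 min preincubation.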
JMJD2A Tudor – JMJD2A Tudor domain (human) inhibition | AlphaScreen JMJD2A-Tudor / H3K4me3 peptide binding | Potency, µM (doses to about 114 µM), for inactives: at the highest dose activity change, negative = inhibition, hits mostly inhibitors | 390,000 compounds, 4.4% hits | AID 504339; also: potency is read from the fitted curve at half-maximal effect; % is scaled to controls: 0 for no effect and ±100 for the full control effect; nearly all actives have a fitted effect of over 50% in size
Target sequence (O75164 whole entry, looked up, the tested form may be a part): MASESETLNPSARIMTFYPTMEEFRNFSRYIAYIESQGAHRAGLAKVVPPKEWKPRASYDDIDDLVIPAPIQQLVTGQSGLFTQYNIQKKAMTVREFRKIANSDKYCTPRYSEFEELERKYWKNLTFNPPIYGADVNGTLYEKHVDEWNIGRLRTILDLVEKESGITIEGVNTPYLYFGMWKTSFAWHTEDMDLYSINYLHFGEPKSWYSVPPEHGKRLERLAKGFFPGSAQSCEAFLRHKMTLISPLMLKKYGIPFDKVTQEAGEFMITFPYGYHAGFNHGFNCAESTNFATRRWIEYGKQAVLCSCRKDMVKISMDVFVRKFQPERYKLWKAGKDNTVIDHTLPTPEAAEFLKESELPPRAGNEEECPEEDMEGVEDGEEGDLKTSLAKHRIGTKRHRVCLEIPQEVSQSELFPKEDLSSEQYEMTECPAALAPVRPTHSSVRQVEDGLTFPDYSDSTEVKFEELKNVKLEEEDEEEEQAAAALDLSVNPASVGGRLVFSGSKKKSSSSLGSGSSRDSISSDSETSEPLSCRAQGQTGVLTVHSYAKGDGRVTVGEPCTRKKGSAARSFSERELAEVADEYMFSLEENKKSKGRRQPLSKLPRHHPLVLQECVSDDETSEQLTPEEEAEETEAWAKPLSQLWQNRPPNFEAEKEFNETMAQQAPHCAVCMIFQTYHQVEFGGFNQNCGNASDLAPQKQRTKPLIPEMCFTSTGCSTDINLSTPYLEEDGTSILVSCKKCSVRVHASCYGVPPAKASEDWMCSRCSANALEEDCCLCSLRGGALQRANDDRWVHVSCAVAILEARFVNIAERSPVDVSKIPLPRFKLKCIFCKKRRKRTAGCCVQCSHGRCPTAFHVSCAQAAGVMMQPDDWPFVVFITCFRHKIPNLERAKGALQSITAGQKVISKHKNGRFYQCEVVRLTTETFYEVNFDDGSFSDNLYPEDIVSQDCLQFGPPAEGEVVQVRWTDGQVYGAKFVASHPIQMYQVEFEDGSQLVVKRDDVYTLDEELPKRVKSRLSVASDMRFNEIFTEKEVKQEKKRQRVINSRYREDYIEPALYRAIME
Active calls of the source: *; ? = inconclusive; . = no result shown; [ ] = dose if it differs, or a comment. Shown are actives, neighbours in structure and some others; about 12% of the full set was active somewhere. Unless noted, calls follow the shape of the dose curve; as a rule, active = well fitted curve in the direction sought with a large enough effect; inconclusive = small, poorly fitted or top-dose-only effect, or another doubt; inactive = no such curve, though single readings can be large; an effect the other way counts as inactive or inconclusive.

SMILES	PI5P4K alpha inh	HP1b chromo inh	PLK1 PBD block	BAZ2B block	G9a inh	JMJD2A Tudor
COc1ccc(CN2CCN(C(=O)CC(C)C)CC2)cc1	-4	?	-10%	?	.	7.9µM*
COc1ccccc1C(=O)Nc1ccc(N2CCN(C(C)=O)CC2)cc1	0	25%	-5%	-5%	6%	-3%
CCOC(=O)c1sc(-c2ccccc2)cc1N	-1	37%	1%	11%	15%[59 µM]	5%
O=C(Nc1ncc(S(=O)(=O)c2ccc([N+](=O)[O-])cc2)s1)c1cccnc1	-23	0%	-29%	-29%	50µM*	-23%
CCC(=O)N1CCc2cc(Br)cc(S(=O)(=O)N3CCCC(C(=O)N(C)c4ccc(Br)cc4)C3)c21 (stereo unspecified)	.	22%	.	10%	7%[59 µM]	-28%
COc1ccc2c(c1)c1c(c(=O)n(Cc3ccccc3)c(=O)n1Cc1cccc(Cl)c1)n2C	.	65%	.	13%	18%[59 µM]	26%
N#Cc1ccccc1Cn1c(=O)n(-c2ccc(F)c(Cl)c2)c(=O)c2sccc21	.	46%	.	3%	-38%[59 µM]	-4%
CC(C)(C)C(=O)/C(C#N)=C/c1cccs1	10	-5%	-10%	-27%	2%	-16%
Cc1cc(C)c2ccc(=S)[nH]c2n1	-19	23%	15µM*	-26%	8.9µM*	-22%
Cc1c(C)n(CC(O)CN2CCCCCC2)c2ccccc12 (stereo unspecified)	3	-8%	-6%	?	35µM*	?
Cn1cccc1C(=O)OCC(=O)c1cc2ccccc2o1	.	-8%	3%	-22%	45µM*	?
O=C(c1cccc(Br)c1)N1CCN(c2cnn(-c3ccccc3)c(=O)c2Cl)CC1	5	38%	7%	-15%	0%	-12%
CC1CCC2(CC1)NC(=O)N(CC(=O)Nc1ccc(N3CCCCC3)cc1)C2=O (stereo unspecified)	9	.	0%	.	.	.
COc1ccc(-c2noc(CCC(=O)N3CCN(c4ccc(F)cc4)CC3)n2)cc1	-2	24%	-3%	.	.	-9%
NC(=S)n1[nH]c(-c2ccc([N+](=O)[O-])cc2)c(N=Nc2cccc([N+](=O)[O-])c2)c1=O	?	?	21µM*	40µM*	11µM*	45µM*
O=C1Cc2ccccc2C(=O)N1Cc1ccccc1	-17	33%	?	-33%	50µM*	-6%[11.4 µM]
CC1=NOC(=O)/C1=C\c1ccc(-c2cc(Cl)ccc2Cl)o1	-23	?	0.6µM*	?	?	?
C[C@H](CO)N1C[C@H](C)[C@@H](CN(C)C)Oc2c(NS(=O)(=O)c3cccs3)cccc2C1=O	-2	14%	-15%	.	.	-21%
COc1cc(C(C)=O)ccc1OCC(O)Cn1nc(C)c(C(C)=O)c1C (stereo unspecified)	-4	18%	-21%	-6%	.	-14%
COc1cc(C#Cc2c(-c3cncn3C)n(C)c3ccc(-c4ccc(OC)c(OC)c4)cc23)cc(OC)c1	1	-9%	-3%	?	-4%[0.501 µM]	45µM*
CN(C)c1ccc(CNC(=O)C2CCN(C(=O)c3ccc(-n4ccc5ccccc54)s3)CC2)cc1	.	?	.	-29%	?	18µM*
O=C(O)COc1ccc(-c2nc(-c3ccccc3)c(-c3ccccc3)[nH]2)cc1	-2	-15%	-7%	-36%	?	-31%
Cc1cc(=O)oc2cc(NC(=O)c3ccccc3Cl)ccc12	-12	9%	-7%	-10%	21%	0%
CC(=O)NN1C(=O)/C(=C\c2ccc(O)cc2)SC1=S	-14	-16%	85%	-34%	?	-17%
O=C(Cn1cc(SCc2ccc(F)cc2)c2ccccc21)N1CCCC1	.	39%	.	-25%	-9%[59 µM]	-8%
SMILES	PI5P4K alpha inh	HP1b chromo inh	PLK1 PBD block	BAZ2B block	G9a inh	JMJD2A Tudor
O=C(Nc1ccc2c(c1)CCC2)c1ccc(F)cc1	10	34%	-4%	3%	-6%	-5%
COc1ccc2c(c1)c(C(O)CN1CCN(Cc3ccc4c(c3)OCO4)CC1)c(C)n2C (stereo unspecified)	9	?	-15%	?	50µM*	56µM*
CCCCN(C)C/C(O)=C(\C#N)c1nc(-c2ccccc2)cs1	1	-3%	-15%	?	40µM*	?
CCOc1ccc(NC(=O)CCC(=O)NNS(=O)(=O)c2ccccc2[N+](=O)[O-])cc1	10	8%	?	3%	.	?
CCOC(=O)c1cccc(NS(=O)(=O)c2cc(Br)cc3c2N(C(=O)C2CC2)CC3)c1	.	56%	.	-16%	6%[59 µM]	-13%
CCOCCCNC(=S)N(CCN(C)C)Cc1cc2cc3c(cc2[nH]c1=O)OCCO3	1	44%	-7%	-34%	50µM*	-7%
CCc1ccc(Nc2nc3ccccc3c3nnc(C)n23)cc1	.	41%	.	-2%	-5%[59 µM]	7%
Cc1cccc(CS(=O)(=O)c2ncc(Cl)c(C(=O)Nc3nnc(C(C)C)s3)n2)c1	-12	31%[57 µM]	?	?	?	?
CC(C)NC(=O)N1[C@H](c2cccs2)[C@@H](C)C(=O)[C@@H](C)[C@@H]1c1cccs1	.	11%	.	1%	8%[59 µM]	-19%
O=c1c(CCc2ccccc2)nc2cnc(Nc3ccccc3)nc2n1Cc1cccs1	.	.	.	.	-3%[12.7 µM]	.
Cc1cc(=O)c(C(=O)O)cn1-c1ccc(C(C)C)cc1	4	9%	-7%	?	45µM*	3%
Cc1cnc(C(=O)OCC(=O)Nc2oc(-c3ccccc3)c(-c3ccccc3)c2C#N)cn1	.	-11%	?	-57%	50µM*	56µM*
CCCC(=O)N(Cc1cc(=O)[nH]c2ccccc12)c1cccc(C)c1	-13	-10%	-23%	-5%	28µM*	?
O=C(NCc1ccco1)c1ccc(Br)s1	.	-5%	-9%	?	11%[12.7 µM]	-21%
O=C1CN(C(=O)COc2ccccc2F)c2ccccc2N1	-1	10%	-4%	4%	50µM*	-19%
CCN1C(=O)/C(=C\N2CCN(C)CC2)SC1=S	-5	24%	-2%	-32%	-28%	-19%
CCN1C(=O)/C(=C\c2cccc(OC(=O)c3ccco3)c2)SC1=S	-3	?	-17%	1%	-9%	?
CCN1CCN(C(C(=O)NC2CCCCC2)c2ccnc3ccccc23)CC1 (stereo unspecified)	0	.	-3%	.	.	.
O=C(COC(=O)CCc1nc2ccccc2s1)Nc1ccc(S(=O)(=O)N2CCOCC2)cc1	-9	17%	-4%	-3%	56µM*	-16%
CCOC(=O)CSc1nc2c([nH]c3ccccc32)c(=O)n1-c1ccc(OC)cc1	.	6%	.	-4%	3%[59 µM]	20µM*
O=C(O)c1cccc(-c2ccc(/C=C3/SC(=Nc4ccccc4)N(Cc4cccnc4)C3=O)o2)c1	-29	?	24µM*	50µM*	32µM*	45µM*
